Measurements from ChEMBL document CHEMBL4513216, “Probing the Open Global Health Chemical Diversity Library for Multistage-Active Starting Points for Next-Generation Antimalarials” (ACS Infect Dis, 2020).
Out of some 69,000 compounds screened, about 8,600 (12%) showed an effect of 50% or more. Only a selection was taken, and strong results are over-represented in it overall.

System: Plasmodium berghei
Assay: Screen against P. berghei liver stage (PbLuc), transformed with Luciferase, at 10uM
Assay type: functional, HepG2
Conditions: tested at 10 uM

Structure (SMILES)	INHIBITION [%]
Cn1c(CN2CCCC(N3CCCCCC3)C2)cc(=O)n(C)c1=O (stereo not drawn)	-10.9
CN(C)Cc1cn(-c2ccccc2C(=O)NCC2CCCCN2C)cn1 (stereo not drawn)	29.95
CC(C)(C)n1ncc2c(=O)n(CC(=O)NCCc3ccccc3)cnc21	-25.4
Cc1nnsc1CN1C[C@H]2CC[C@@H](C1)N(Cc1ccccc1)C2	60
O=C(Cc1ccc(F)cc1)N1CCCC(c2n[nH]c3nccnc23)C1 (stereo not drawn)	23.2
COc1ccc(CCC2CCCN(C(=O)c3cnc(N)nc3C)C2)cc1 (stereo not drawn)	34.9
CC(C)N1CCC(C(=O)N2CCCN(c3ccccc3)CC2)CC1	33.9
CCCC(C)C(=O)N1CCC(n2cccc2C(=O)OC)CC1 (stereo not drawn)	12.2
CCC(N)C(=O)N1CCC(OCc2ccc(Cl)c(Cl)c2)CC1 (stereo not drawn)	47.7
Cc1ccc(CC(=O)N2CC[C@@H]3CN(CCN(C)C)CCO[C@@H]3C2)cc1	47.8
CCOCC(=O)N1CSCC1C(=O)N(C)Cc1ccco1 (stereo not drawn)	17.5
CNC(=O)Cn1ccc2ccc(NC(=O)C(C)CSC)cc21 (stereo not drawn)	29.6
O=C(Cc1ccsc1)N1C[C@@H]2C[C@@H](c3nnc(C4CC4)o3)O[C@@H]2C1	61.8
O=C(Nc1cccc(F)c1)C1CCCN1c1nccs1 (stereo not drawn)	7.75
COCCOC(=O)N1C[C@@H]2CC[C@H]1CN(C1Cc3ccccc3C1)C2	-55
Cc1cc(C(=O)N2CCc3nc(N4CCOCC4)nc(C)c3C2)c(C)o1	55.7
O=C(O)c1ccnc2c(Br)cccc12	9.32
Cc1ccn(-c2ccc(N3CCCN(Cc4ccccc4)CC3)nn2)n1	6.39
CN1CCCC1CNC(=O)CCOc1ccc(Br)cc1 (stereo not drawn)	22.983
Cc1cc(N(C)C)nc(C2(C)CCCN2C(=O)c2ccn(C)n2)n1 (stereo not drawn)	36.4
COc1c(C2CCCN2Cc2cc(C)no2)c(C)nn1C (stereo not drawn)	0.938
Cc1noc(C)c1CN1CCn2cc(CNc3ccccn3)nc2C1	88.1
Cc1nccn1-c1ccc(NC(=O)C2CCCN2Cc2ccoc2)cc1 (stereo not drawn)	54.4

Structure (SMILES)	INHIBITION [%]
Cc1noc(C)c1-c1cccc(C2CCN(S(=O)(=O)N(C)C)CC2)n1	32.4
CC(=O)N1CCCCCC1C1CCN(Cc2nc(C3CC3)no2)CC1 (stereo not drawn)	55.4
CN(Cc1ccsc1)C(=O)c1nc(N2CCCCC2)ncc1Cl	26.7
c1cnc(N2CCO[C@H]3CN(Cc4csnn4)C[C@H]32)nc1	42.7
CCn1cnnc1CNC(=O)N1CCC(C)CC1	-13.5
COCC(=O)N1CCC(c2n[nH]c3nccnc23)CC1	-22.6
Cc1n[nH]cc1CNc1ccc2c(c1)CN(C(=O)OC(C)(C)C)CC2	80.1
COc1cc(OC)cc(C(=O)NCc2nn(C)c3c2COCC3)c1	24.2
N#Cc1ccc(C(=O)NCC2(N3CCOCC3)CCCC2)nc1	10.8
CC(C)Nc1ncnc2c1CCN(C(=O)CCc1ccccc1)CC2	61.4
Cc1nn(C)c(C)c1C1CCCN1Cc1cn2ccsc2n1 (stereo not drawn)	74
CCCN(CCOC)c1nc(C)nc2sccc12	53.9
Cc1nnsc1C(=O)N1CC[C@H](c2ccccc2)[C@@H]2[C@H]1CCCCN2C	70.1
O=C(NCc1ccccc1)C1CN(c2ccccn2)CCO1 (stereo not drawn)	22
Cc1ccc2nc(-c3cnc(N)nc3)cc(C(=O)N(C)C)c2c1	13.5
CCS(=O)(=O)N1CCc2ccc(NC(=O)NC(C)(C)C)cc21	46.1
CCOCCCNC(=O)Cc1cccs1	30.8
CNC(=O)C1CNCCN1C(=O)c1ccc(C(F)(F)F)nc1C (stereo not drawn)	-15.3
CC(=O)c1cn(CCC(=O)N[C@@H](CC(C)C)C(=O)O)c2ccccc12	11.9
CCCc1nc(CNC(C)Cn2cccn2)cs1 (stereo not drawn)	-31.5
O=C(CC1=CSC2=NCCCN12)N1CCCCCC1c1ccco1 (stereo not drawn)	-4.01
CCn1nc(C)c(CCNC(=O)C2CCCN(C(N)=O)C2)c1C (stereo not drawn)	-8.11
CCS(=O)(=O)N1C[C@H]2CN(c3cnn(C)c3)C(=O)[C@H]2C1	60

Structure (SMILES)	INHIBITION [%]
COc1ccc(S(=O)(=O)NCCCc2ccc(N(C)C)cc2)cc1Cl	41.9
CCN1C(=O)CCC12CCN(S(=O)(=O)c1ccccc1)CC2	-2.35
CNc1cc2c(nn1)CCN(C(=O)c1cc(C)no1)C2	-65.3
Cc1cncc(C(=O)N2CC[C@@]3(C[C@H](NS(C)(=O)=O)CCO3)C2)c1	54.4
O=C(c1cnc(Cc2c(Cl)cccc2Cl)nc1O)N1CCNCC1	43.9
CN(C)CCN1C2(CCN(Cc3nccs3)C2)c2ccccc2S1(=O)=O (stereo not drawn)	80
COCC1CN(Cc2cc(C)on2)Cc2cn(CC3CCCC3)nc21 (stereo not drawn)	15.3
Cc1nc(CN2CCN(c3ccc(Cl)cn3)CC2)no1	-52.4
CCN(C)CC1CCN(c2ncc(Br)cn2)C1 (stereo not drawn)	26
CC(C(=O)NC1CC1)N1CCN(Cc2ccn(C)c(=O)c2)CC1 (stereo not drawn)	7.42
c1ccc(CN2Cc3[nH]nc(COCC4CC4)c3C2)nc1	30.5
c1cncc(CN(Cc2ccc3c(c2)OCCO3)CC2CCCO2)c1 (stereo not drawn)	-2.98
Cc1ccc([C@]2(O)CC[C@H]3CN(Cc4cccc(F)c4F)C[C@H]32)nc1	15.9
Cc1cn(Cc2ccccc2)nc1N	24.8
COCc1ccc(C(=O)N2CCC(Oc3ccccc3)(C(=O)O)CC2)o1	-11.6
O=C(O)CN1CCCC2(CCN2Cc2cccc(F)c2)C1 (stereo not drawn)	44.8
CCC[C@H]1CN(Cc2nccn2C)C[C@@H]1NC(=O)C1(COC)CCC1	31.2
CCOCC1CN(CCOc2ccc(Cl)cc2)Cc2c1cnn2C (stereo not drawn)	19.8
Cc1cccc(-c2ccc3nc(C4CCN(CC5CC5)CC4)nn3c2)c1	46.8
NC(=O)[C@@H]1CN2CCN(C(=O)C3CC3)C[C@@H]2[C@H]1c1ccccc1	16.9
CCCc1noc(CNC2CCCN(Cc3noc(C4CC4)n3)C2)n1 (stereo not drawn)	-37.7
CN(C)c1ccc(CNC(=O)NCCc2cn3ccccc3n2)cn1	-10.6
